Results reported in PubChem BioAssay AID624255 (Broad Institute, 2012).
Values joined by “and” are separate entries in the source; they are usually repeats but may differ in a detail not shown here. Identical values can stand only once. Out of some 77,000 compounds screened, about 4,600 (6%) were called active. Not shown: some 1% with an inconclusive outcome.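 The calls were made as follows: active = mean inhibition above about 93%, with at least 55% of replicates each passing it (limit read from the data, passing the limit was not always enough); inconclusive = only one of those two conditions holds; inactive = neither condition holds.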 For the sample, actives were picked, then their nearest neighbours and some compounds at random.

Assay: T. cruzi intracellular proliferation inhibitors, primary screen, cell-based, beta-gal Tulahuen parasites, NIH3T3 host, luminescence (AID 624255)
Details: T. cruzi beta-gal in NIH3T3, GalScreen luminescence, 90 h; at 8.34 µM; stronger effect = higher value

SMILES | inhibition
CC(C)CC#Cc1ccc2c(c1)O[C@H](CN(C)C(=O)c1cccnc1)[C@@H](C)CN([C@H](C)CO)S2(=O)=O | 78.2% (inactive)
CCCN1[C@H](C(=O)NC2Cc3ccccc3C2)[C@@H](CO)[C@@H]2Cn3c(cccc3=O)[C@@H]21 | -19.6% (inactive)
CO[C@H]1CN(C)C(=O)c2cc(NC(=O)Nc3cccc(F)c3)ccc2OC[C@H](C)N(C(C)=O)C[C@H]1C | 26.3% (inactive)
COc1cccc(C(=O)Nc2ccc3c(c2)C(=O)N(C)C[C@@H](OC)[C@H](C)CN(C(=O)C2CCOCC2)[C@H](C)CO3)c1 | 9.28% (inactive)
C[C@H](CO)N1C[C@H](C)[C@@H](CN(C)C(=O)C2CCCCC2)Oc2cc(-c3ccccc3)ccc2S1(=O)=O | 103% (active)
CC(C)C#Cc1cnc2c(c1)C(=O)N([C@H](C)CO)C[C@@H](C)[C@H](CN(C)Cc1ccccc1)O2 | -6.87% (inactive)
C[C@@H]1CN([C@@H](C)CO)C(=O)c2cc(NC(=O)C3CCCCC3)ccc2O[C@@H](C)CCCCO[C@H]1CN(C)Cc1ccncc1 | 106% (active)
C[C@@H]1CN([C@H](C)CO)C(=O)c2cc(NC(=O)Nc3ccc(F)cc3)ccc2O[C@@H](C)CCCCO[C@H]1CN(C)Cc1ccc(Cl)c(Cl)c1 | 102% (active)
C[C@H](O)C#Cc1ccc2c(c1)O[C@@H](CN(C)Cc1cccnc1)[C@H](C)CN([C@H](C)CO)S2(=O)=O | 46.1% (inactive)
CN1CCN(C(=O)C[C@@H]2C=C[C@@H](NS(=O)(=O)c3cccc(F)c3)[C@@H](CO)O2)CC1 | -46.4% (inactive)
CC(=O)N1C[C@@H]2[C@H](c3ccccc31)[C@H](CO)N2C(=O)Nc1ccc(F)cc1 | -6.85% (inactive)
C[C@@H]1CN([C@@H](C)CO)C(=O)c2cc(C#CC(C)(C)O)cnc2O[C@@H]1CN(C)C(=O)C1CCOCC1 | -1.59% (inactive)
CC(C)CC#Cc1cnc2c(c1)C(=O)N([C@H](C)CO)C[C@H](C)[C@H](CN(C)C(=O)Nc1ccccc1F)O2 | 53.1% (inactive)
C[C@@H](NC(=O)[C@H]1[C@H](CO)[C@H]2Cn3c(cccc3=O)[C@@H]1N2Cc1cccnc1)c1ccccc1 | 50% (inactive)
Cc1noc(C)c1S(=O)(=O)Nc1ccc2c(c1)C(=O)N([C@@H](C)CO)C[C@@H](C)[C@H](CN(C)C(=O)Nc1cccc3ccccc13)OCCCC[C@H](C)O2 | 72.3% (inactive)
C[C@H](CO)N1C[C@H](C)[C@H](CN(C)S(C)(=O)=O)Oc2ncc(C3=CCCCC3)cc2C1=O | 47.7% (inactive)
C/C=C/c1ccc([C@H]2[C@@H](CO)N(C(C)=O)[C@H]2CNC(=O)c2ccncc2)cc1 | 72.7% (inactive)
C[C@@H]1CCCCO[C@H](CN(C)CC2CCCCC2)[C@H](C)CN([C@H](C)CO)C(=O)c2cc(NC(=O)Nc3ccc(F)cc3)ccc2O1 | 71.7% (inactive)
CS(=O)(=O)N1[C@H](C#N)[C@H](c2ccc(C#CC3CCCC3)cc2)[C@H]1CO | 91.5% (inactive)
CN1C[C@@H]2[C@H](c3ccccc31)[C@H](CO)N2C(=O)Nc1ccc(F)cc1 | 15.1% (inactive)
C[C@@H](NC(=O)C[C@@H]1CC[C@@H](NC(=O)C2CCOCC2)[C@@H](CO)O1)c1ccccc1 | 9.21% (inactive)

SMILES | inhibition
CNC[C@@H]1OCCCC[C@@H](C)Oc2ccc(NS(C)(=O)=O)cc2C(=O)N([C@H](C)CO)C[C@@H]1C | 4.76% (inactive)
O=C(NCC1CC1)[C@@H]1[C@@H](CO)[C@@H]2Cn3c(ccc(C4=CCCC4)c3=O)[C@H]1N2CCC(F)(F)F | -0.412% (inactive)
Cc1ccc(S(=O)(=O)N(C)C[C@@H]2OCCCC[C@H](C)Oc3ccc(NS(=O)(=O)c4cn(C)cn4)cc3C(=O)N([C@H](C)CO)C[C@@H]2C)cc1 | 39.1% (inactive)
CNC[C@@H]1Oc2cc(C#CC3CCCC3)ccc2S(=O)(=O)N([C@@H](C)CO)C[C@@H]1C | 61% (inactive)
COc1ccc(CN(C)C[C@@H]2Oc3ccc(NC(=O)Nc4cccc5ccccc45)cc3C(=O)N([C@H](C)CO)C[C@H]2C)cc1 | 74.4% (inactive)
O=C(Cc1ccncc1)NCC[C@@H]1CC[C@H](NC(=O)Nc2ccc(Cl)cc2)[C@@H](CO)O1 | 37% (inactive)
O=C(N[C@H]1CC[C@H](CCNS(=O)(=O)c2ccc(F)cc2)O[C@H]1CO)c1cccnc1 | 14.1% (inactive)
C[C@@H](NC(=O)C[C@@H]1CC[C@@H]2[C@H](COC[C@@H](O)CN2C(=O)Nc2cccc(F)c2)O1)c1ccccc1 | 21.9% (inactive)
COc1ccc(NC(=O)Nc2ccc3c(c2)C(=O)N([C@H](C)CO)C[C@@H](C)[C@H](CN(C)Cc2ccc(Cl)c(Cl)c2)OCCCC[C@@H](C)O3)cc1 | 126% (active)
C[C@@H]1CN([C@@H](C)CO)C(=O)CCCn2cc(nn2)CO[C@@H]1CN(C)S(=O)(=O)c1ccccc1F | 112% (active)
O=C(Nc1ccc(F)cc1)N1CCCCN2[C@H](CO)[C@H](c3ccc(C#Cc4ccccc4)cc3)[C@H]2C1 | 76.6% (inactive)
CCNC(=O)Nc1ccc2c(c1)C(=O)N(C)[C@@H]1CC[C@@H](CC(=O)NCCOC)O[C@@H]1CO2 | 4.1% (inactive)
C[C@@H]1CN([C@@H](C)CO)C(=O)c2cccc(NC(=O)Nc3cccc4ccccc34)c2O[C@H]1CN(C)S(=O)(=O)c1ccccc1 | 41.2% (inactive)
CC(C)(O)C#Cc1ccc([C@@H]2[C@H](CO)N3CCCCN(C(=O)c4cccc(F)c4)C[C@@H]23)cc1 | 112% (active)
COc1ccc(NC(=O)Nc2ccc3c(c2)C(=O)N([C@@H](C)CO)C[C@H](C)[C@@H](CN(C)Cc2ccc4c(c2)OCO4)O3)cc1 | 31.2% (inactive)
O=C(Nc1ccc(Cl)cc1)N[C@@H]1CC[C@@H](CCNC(=O)c2ccccc2F)O[C@H]1CO | 169% (active)
COc1ccc(S(=O)(=O)N(C)C[C@@H]2OCCCC[C@@H](C)Oc3ccc(NS(=O)(=O)c4ccccc4)cc3C(=O)N([C@@H](C)CO)C[C@H]2C)cc1 | 71.3% (inactive)
C[C@@H]1CN([C@H](C)CO)S(=O)(=O)c2ccc(-c3ccccc3)cc2O[C@@H]1CN(C)C(=O)C1CC1 | 84.2% (inactive)
C[C@@H]1CN([C@@H](C)CO)C(=O)c2cc(-c3ccc(F)cc3)cnc2O[C@H]1CN(C)C(=O)c1ccncc1 | 64.3% (inactive)
O=S(=O)(NCC[C@H]1CC[C@@H](NS(=O)(=O)c2cccc(Cl)c2)[C@@H](CO)O1)c1cccc(F)c1 | 11.3% (inactive)
CCCNC(=O)c1cc2c(c(-c3cccc(-c4ccc(F)cc4)c3)n1)[C@@H](CCO)N([S@](=O)C(C)(C)C)C2 | 87.5% (inactive)

SMILES | inhibition
Cc1noc(C)c1S(=O)(=O)Nc1ccc2c(c1)C(=O)N([C@@H](C)CO)C[C@@H](C)[C@H](CN(C)S(=O)(=O)c1ccc(Cl)cc1)OCCCC[C@H](C)O2 | 96.3% (active)
CC(=O)N1CCCCN2[C@H](C1)[C@@H](c1ccc(-c3ccc(F)cc3)cc1)[C@@H]2CO | 71% (inactive)
COc1ccc(CN(C)C[C@@H]2OCCCC[C@@H](C)Oc3ccc(NC(=O)Nc4ccc(OC)cc4)cc3C(=O)N([C@@H](C)CO)C[C@@H]2C)cc1 | 24.8% (inactive)
C[C@@H]1CN([C@H](C)CO)C(=O)c2cc(C#CC3CCCC3)cnc2O[C@H]1CN(C)C(=O)C1CC1 | 32.3% (inactive)
COc1ccc(S(=O)(=O)N(C)C[C@@H]2OCc3ccccc3-c3ccccc3C(=O)N([C@@H](C)CO)C[C@@H]2C)cc1 | 28.9% (inactive)
Cc1ccc(S(=O)(=O)Nc2ccc3c(c2)C(=O)N([C@H](C)CO)C[C@H](C)[C@@H](CN(C)Cc2ccccc2)OCCCC[C@H](C)O3)cc1 | 38.8% (inactive)
C[C@H]1CCCCO[C@@H](CN(C)Cc2ccc(C(F)(F)F)cc2)[C@@H](C)CN([C@@H](C)CO)C(=O)c2cc(NC(=O)Nc3ccccc3)ccc2O1 | 73.3% (inactive)
COc1ccc(CN(C)C[C@H]2OCCCC[C@H](C)Oc3ccc(NC(=O)Nc4ccc5c(c4)OCO5)cc3C(=O)N([C@H](C)CO)C[C@@H]2C)cc1 | 98.7% (active)
CC(C)NC(=O)N(C)C[C@@H]1OCCCC[C@@H](C)Oc2ccc(NC(=O)c3ccccc3)cc2C(=O)N([C@@H](C)CO)C[C@H]1C | 30.5% (inactive)
COc1ccc(-c2cnc3c(c2)C(=O)N([C@H](C)CO)C[C@@H](C)[C@H](CN(C)Cc2ccccc2)O3)cc1 | 19.2% (inactive) and 75.6% (inactive)
COc1cccc(CNC(=O)c2cc3c(c(-c4cccc(-c5ccc(C#N)cc5)c4)n2)[C@@H](CCO)N([S@](=O)C(C)(C)C)C3)c1 | 84.2% (inactive)
CC(C)C#Cc1ccc([C@H]2[C@@H](CO)N3CCCCN(C(=O)Nc4ccccc4)C[C@H]23)cc1 | 49.6% (inactive)
O=C(O)C[C@H]1C[C@@H]2c3cc(NC(=O)Nc4ccc(C(F)(F)F)cc4)ccc3O[C@@H]2[C@@H](CO)O1 | -33% (inactive)
CC(C)NC(=O)Nc1ccc2c(c1)C(=O)N([C@@H](C)CO)C[C@@H](C)[C@@H](CN(C)C(=O)Nc1ccc(C(F)(F)F)cc1)OCCCC[C@H](C)O2 | 45.6% (inactive)
C[C@H](CO)N1C[C@H](C)[C@H](CN(C)C(=O)Nc2ccc3c(c2)OCO3)Oc2ncc(C#Cc3cccc(F)c3)cc2C1=O | 100% (active)
Cc1ccc(S(=O)(=O)N2C[C@@H](O)COC[C@@H]3O[C@@H](CC(=O)N[C@H]4CCN(Cc5ccccc5)C4)CC[C@H]32)cc1 | -6.53% (inactive)
C[C@@H]1CN([C@@H](C)CO)C(=O)c2cc(C#CC3CCCCC3)cnc2O[C@@H]1CN(C)Cc1cncnc1 | 53.7% (inactive)
CCC(=O)N1C[C@H](C)[C@@H](OC)CN(C)C(=O)c2cc(NC(=O)c3cnccn3)ccc2OC[C@@H]1C | 11% (inactive)
C[C@@H]1CN([C@H](C)CO)C(=O)Cc2cc(NC(=O)Nc3ccc(C(F)(F)F)cc3)ccc2O[C@H]1CN(C)Cc1ccc(-c2ccccc2)cc1 | 67.4% (inactive)
COc1cccc(S(=O)(=O)N[C@H]2CC[C@@H](CCN)O[C@H]2CO)c1 | 59% (inactive)
COC(=O)C[C@H]1C[C@@H]2c3cc(NC(=O)Nc4ccccc4)ccc3O[C@@H]2[C@@H](CO)O1 | 57.1% (inactive)
